Source: PubChem BioAssay
D1 PAM – enhances dopamine response at the human D1 receptor | P21728 | HEK293 TREx D1 cells, calcium flux, dopamine EC20 potentiation | potentiation, % at 10 µM | hit rate 0.036% among 360,000 | AID 504651; in the data active = potentiation above about 30%; also: 0% is about no effect
D1 agonist – agonists of human D1 dopamine receptor. AID 504660. activation, % at 2 µM. hit rate 1% among 360,000. HEK293 T-REx D1 cells, calcium flux, agonist mode. P21728; in the data active = activation above about 30%; also: 0% is about no effect
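Agonism was scored from calcium flux recorded over 180 s (1 read/s) after pintool compound addition, following a 10-cycle baseline. Cells were inducible force-coupled HEK293 TREx D1, plated overnight at 30 C and loaded with no-wash calcium dye.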
D1 antagonist – human D1 dopamine receptor antagonism | hit rate 3.2% among 360,000 | HEK293 TREx D1 cells, calcium flux, dopamine EC80; stronger effect = lower value | AID 504652 | activity change, negative = inhibition, % at 10 µM | P21728; in the data active = activity change below about -30%; also: % is scaled to controls: 0 for no effect and ±100 for the full control effect
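HEK293 T-REx cells expressing inducible, force-coupled D1 receptor; no-wash Ca dye, 30–90 min RT. Cmpd → 180 s read at 1 Hz → EC80 DA → 180 s read.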
D3 antag – D3 dopamine receptor (human) antagonism | D3R cells, DiscoveRx beta-arrestin luminescence, antagonist mode; stronger effect = lower value | max response, negative = inhibition, % | hit rate 2.5% among 360,000 | AID 652054; in the data active = max response below about -50%; inconclusive = no clear call, values can overlap the other calls; also: % is scaled to controls: 0 for no effect and ±100 for the full control effect
Target sequence (P35462 whole entry, looked up): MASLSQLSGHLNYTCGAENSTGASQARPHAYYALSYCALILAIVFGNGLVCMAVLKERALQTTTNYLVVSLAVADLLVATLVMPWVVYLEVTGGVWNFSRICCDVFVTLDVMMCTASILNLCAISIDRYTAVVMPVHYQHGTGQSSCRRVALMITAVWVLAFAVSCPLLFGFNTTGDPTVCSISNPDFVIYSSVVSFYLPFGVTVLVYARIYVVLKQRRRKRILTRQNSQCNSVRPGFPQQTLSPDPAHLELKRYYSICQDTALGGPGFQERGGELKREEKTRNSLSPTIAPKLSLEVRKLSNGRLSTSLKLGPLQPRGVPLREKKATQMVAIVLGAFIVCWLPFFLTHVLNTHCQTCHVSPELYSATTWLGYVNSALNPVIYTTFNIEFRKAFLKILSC
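Cells expressing the human receptor were seeded at 1500 cells/well, incubated overnight at 37 degrees C in 5% CO2, then exposed to library compounds with dopamine controls for 90 minutes at 37 degrees C before luminescent detection.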
D3 ag – agonists of human D3 dopamine receptor. max activation, %. AID 652048. D3R DiscoveRx beta-arrestin cells, luminescence, 90 min. hit rate 0.58% among 410,000; in the data active = max activation above about 30%; also: 0% is about no effect
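Cells at 1500/well, incubated overnight, then treated with pinned compounds (dopamine as control) for 90 min at 37 degrees C. DiscoveRx reagent added for 30 - 60 minutes at room temperature; luminescence read.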
Starred values were filed as active, the others as inactive; ? = inconclusive; . = no result given. Only some compounds are listed: those with a hit (about 6% of all), similar ones and a draw of the others.

SMILES	D1 PAM	D1 agonist	D1 antagonist	D3 antag	D3 ag
O=C(CC1S/C(=N/N=C/c2ccco2)NC1=O)Nc1cccc(Cl)c1Cl (centres undefined)	-2	2	18	-61*	-3
CCOC(=O)c1cc(CC)sc1/N=C/C1C(=O)CC(C)(C)CC1=O	-1	1	-49*	3	-4
CCc1cccc(C)c1NC(=O)c1cnn(-c2ccc(OC)cc2)c1C1CCN(C(=O)OC(C)(C)C)CC1	-3	5	19	.	7
Cc1cccc(C(=O)Nc2ccc3oc(-c4ccncc4)nc3c2)c1	-1	5	-23	.	15
O=C(Nc1ccc2nccnc2c1)Nc1ccccc1Cl	-12	26	6	-3	-1
COc1ccc(-c2c(C)c3ccc(O)c(CN4CCC(C)CC4)c3oc2=O)cc1OC	0	2	-2	.	5
CCOC(=O)C1CCCCN1Cc1cccc(OC)c1OC (centres undefined)	1	1	-1	-108*	-9
CC1CC(C)CN(CCCNC(=O)c2nn(C)c3c2CS(=O)(=O)c2ccccc2-3)C1 (centres undefined)	0	-1	-42*	-19	4
CC(=O)Nc1ccc(NC(=O)c2ccccc2CCc2ccccc2)cc1	-12	4	-31*	-3	2
COc1cc(/C=c2\sc3n(c2=O)C(c2ccccc2)C(c2ccccc2)=NN=3)ccc1O (centres undefined)	-1	10	-2	-76*	-9
COc1ccccc1N1CCN(/N=C\c2sccc2C)CC1	-4	5	-43*	8	28
CN(CC(=O)NCc1ccccc1)S(=O)(=O)c1ccc2c(c1)CCC(=O)N2	5	1	1	9	1
O=C(c1cc2cc([N+](=O)[O-])ccc2oc1=O)N1CCN(C2CCCCC2)CC1	0	-1	-3	-18	-2
S=C1SCN(Cc2ccccn2)CN1Cc1ccco1	-4	2	-15	-62*	-20
O=C(Nc1cc2c(cc1C(=O)c1ccccc1Cl)OCCO2)c1ccccc1	0	11	18	.	7
COc1ccc(NC(=O)CCc2nnc3n(Cc4ccccc4Cl)c(=O)c4ccccc4n23)cc1	-4	0	3	.	7
CN(C)S(=O)(=O)c1ccc2c(c1)N(CC(=O)NCc1ccccc1)C(=O)C1CCCCN21 (centres undefined)	0	1	0	.	12
CN1CCN(C(=O)c2ccccc2N(Cc2ccccc2)S(=O)(=O)c2ccccc2)CC1	-5	-1	6	-60*	-57
Cc1ccc(CNC(=O)C(=O)NCC(c2ccc3c(c2)OCO3)N2CCOCC2)cc1 (centres undefined)	2	1	8	.	-1
CO[C@H]1C[C@@H]2CC[C@@H](C)[C@@](O)(O2)C(=O)C(=O)N2CCCC[C@H]2C(=O)O[C@H]([C@H](C)C[C@@H]2CC[C@@H](O)[C@H](OC)C2)CC(=O)[C@H](C)C=C(C)[C@@H](O)[C@@H](OC)C(=O)[C@H](C)C[C@H](C)C=CC=CC=C1C	4	1	-10	.	.
COc1cccc(/C=C/C(=O)c2ccc(NS(=O)(=O)c3ccc(C)cc3)cc2)c1	-4	3	-60*	-54*	-9
COCCCNC(=O)c1ccc(-n2nc(C(F)(F)F)cc2-c2cccs2)cc1	-7	11	-2	-7	2
Cc1ccc(NC(=O)CCN2CCC(Cc3ccccc3)CC2)cc1	-2	8	-17	-53*	-17
COc1ccc(Nc2sc(C(=O)c3ccccc3)c(N)c2C(=O)Nc2cc(C)ccc2C)c(OC)c1	1	47*	-19	.	-1
COc1ccc(Cc2nnc(NC(=O)CSc3ccccc3)s2)cc1OC	0	10	56	0	-1
SMILES	D1 PAM	D1 agonist	D1 antagonist	D3 antag	D3 ag
COCc1nc2ccccc2n1Cc1ccc(C(C)(C)C)cc1	-5	2	-6	.	7
Clc1ccc(OCc2nnc(SCc3nnc(-c4ccccc4)o3)o2)c(Cl)c1	-2	35*	-18	25	1
CN(C(=O)c1cccc(N2C(=O)C3CC=CCC3C2=O)c1)C1CCCCC1 (centres undefined)	-3	9	-30*	19	5
NNC(=O)CN1C(=O)Nc2ccc(Br)cc2C1c1ccccc1 (centres undefined)	-5	0	10	-11	-3
Cc1ccc(C)c(OCCCCn2cnc3ccccc3c2=O)c1	-6	39*	-19	32	18
CC(C)NC[C@H](O)c1ccc(O)c(O)c1	-2	-1	-2	2	14
COc1cc(-c2cc(OC)c3c(C)oc(C)c3c(=O)c2)ccc1OC(=O)c1cccc(Cl)c1	-2	13	-25	.	-18
O=C(Nc1ccccc1C(F)(F)F)N1CCC(CN2CCc3ccccc3C2)CC1	6	30*	-6	.	-19
